Results as given in PubChem BioAssay (NCI).
Compounds without any hit were thinned out: in the full panel of roughly 79,000, 15% have a hit. Values without a mark were called inactive. The source made the active and inactive calls. Cut-off read from the data, not from the text of the source: active = growth inhibition above about 70%; inactive = the rest.

Legend:
[1] = NCI Yeast Anticancer Drug Screen. Data for the rad52 strain (AID 147);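 note: 0% = growth of vehicle-treated control cultures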; conditions: S. cerevisiae rad52 mutant growth inhibition, hits give high values
Summary of the method: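 Yeast strain carrying a DNA damage repair alteration was exposed to test compounds. Growth inhibition was measured relative to vehicle-treated controls.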

[2] = NCI Yeast Anticancer Drug Screen. Data for the wt1 strain (AID 149);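 note: 0% = growth of vehicle-treated wt1 cultures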; conditions: S. cerevisiae wt1 strain (SPY 50644) growth inhibition, hits give high values
Summary of the method: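 wt1 strain grown with compound or vehicle; inhibition taken from the growth difference.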

[3] = NCI Yeast Anticancer Drug Screen. Data for the rad50EPP+ strain (AID 151);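 note: 0% = growth of vehicle-treated control cultures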; conditions: S. cerevisiae rad50 mutant strain, hits give high values
Summary of the method: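 Yeast strain carrying rad50 alteration (rad50EPP+) exposed to compounds; growth inhibition measured relative to vehicle-treated controls.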

[4] = NCI Yeast Anticancer Drug Screen. Data for the mgt1 strain (AID 153); conditions: S. cerevisiae mgt1 mutant growth inhibition, hits give high values
Summary of the method: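 Yeast mgt1 strain (DNA repair/cell-cycle alteration panel) exposed to compounds; growth inhibition measured relative to vehicle-treated controls.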

[5] = NCI Yeast Anticancer Drug Screen. Data for the rad50 strain (AID 155);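 note: 0% = growth of vehicle-only cultures of the same strain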; conditions: S. cerevisiae rad50 strain growth inhibition, hits give high values
Summary of the method: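 DNA repair mutant yeast, compound exposure, growth read-out; inhibition is taken relative to vehicle.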

[6] = NCI Yeast Anticancer Drug Screen. Data for the mec2-1 strain (AID 157); conditions: S. cerevisiae mec2-1 strain, hits give high values
Summary of the method: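 mec2-1 yeast strain, carrying an alteration in DNA damage repair or cell cycle control, was exposed to compounds; growth inhibition was measured relative to vehicle-treated controls.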

[7] = NCI Yeast Anticancer Drug Screen. Data for the rad14 strain (AID 159);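 note: 0% = growth of vehicle-treated control cultures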; conditions: S. cerevisiae rad14 strain growth inhibition, hits give high values
Summary of the method: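 DNA repair-defective yeast, compound-exposed; % growth inhibition derived by comparison with vehicle-treated controls.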

[8] = NCI Yeast Anticancer Drug Screen. Data for the sgs1 mgt1 strain (AID 161);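 note: 0% = growth of cultures given vehicle only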; conditions: S. cerevisiae sgs1 mgt1 strain, hits give high values
Summary of the method: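 Percent growth inhibition was derived by comparing compound-exposed mutant yeast with vehicle-exposed cultures. The strain carries alterations in DNA damage repair.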

[9] = NCI Yeast Anticancer Drug Screen. Data for the CLN2oe strain (AID 163);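 note: 0% = growth of vehicle-only control cultures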; conditions: S. cerevisiae CLN2oe strain, hits give high values
Summary of the method: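 Yeast cells carrying a defined cell-cycle control alteration were exposed to test compounds. Growth inhibition was scored against vehicle-treated control cultures.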

[10] = NCI Yeast Anticancer Drug Screen. Data for the bub3 strain (AID 167); conditions: S. cerevisiae bub3 mutant strain, hits give high values
Summary of the method: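 In this screen, a yeast mutant lacking normal mitotic checkpoint function is challenged with compound. Relative growth versus vehicle gives the inhibition value.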

[11] = NCI Yeast Anticancer Drug Screen. Data for the wt2 strain (AID 169);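 note: 0% = growth of vehicle-treated yeast cultures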; conditions: S. cerevisiae wt2 strain growth inhibition, hits give high values
Summary of the method: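 Yeast cells were exposed to test compounds, and growth inhibition was measured relative to vehicle-treated controls.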

[12] = NCI Yeast Anticancer Drug Screen. Data for the mlh1 strain (AID 171);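 note: 0% = growth of vehicle-treated control cultures of the same strain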; conditions: S. cerevisiae mlh1 strain growth inhibition, hits give high values
Summary of the method: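 Yeast carrying a defined genetic alteration in DNA damage repair or cell cycle control were exposed to test compounds. Growth inhibition was measured relative to vehicle-treated controls.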

[13] = NCI Yeast Anticancer Drug Screen. Data for the sgs1 strain (AID 173);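 note: 0% = growth of vehicle-only control cultures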; conditions: S. cerevisiae sgs1 mutant, hits give high values
Summary of the method: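 Yeast mutant strains carrying defined defects in DNA damage repair or cell cycle control were exposed to test compounds. Growth inhibition was scored against vehicle-treated controls.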

[14] = NCI Yeast Anticancer Drug Screen. Data for the mlh1 rad18 strain (AID 175); conditions: S. cerevisiae mlh1 rad18 strain growth inhibition, hits give high values
Summary of the method: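 Growth inhibition of the yeast strain was measured after compound exposure and expressed relative to vehicle-treated controls. The strain carries defined defects in DNA damage repair.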

[15] = NCI Yeast Anticancer Drug Screen. Data for the rad18 strain (AID 177); conditions: S. cerevisiae rad18 mutant growth inhibition, hits give high values
Summary of the method: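 Yeast carrying a defined DNA damage repair alteration were exposed to compounds. Growth inhibition was expressed relative to vehicle-treated controls.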

[16] = at 5.0 µM (retest, dose inferred, filed as 0.5)
[17] = at 50.0 µM (retest, dose inferred, filed as 5.0)

Compound CCCCCCCN1C(=O)c2ccccc2C1=O has a growth inhibition ([1]; at 1.2 µM) of -1%, a growth inhibition ([1]; at 3.7 µM) of -1% and a growth inhibition ([1]; at 11.0 µM) of -3%. For the same compound, the growth inhibition ([1]; at 33.0 µM) was 11%, the growth inhibition ([1]; at 100.0 µM) was 28% and the growth inhibition ([2]; at 1.2 µM) was 0%. For the same compound, the growth inhibition ([2]; at 3.7 µM) was -1%, the growth inhibition ([2]; at 11.0 µM) was -1% and the growth inhibition ([2]; at 33.0 µM) was -1%. For the same compound, the growth inhibition ([2]; at 100.0 µM) was 0%, the growth inhibition ([3]; at 1.2 µM) was 0% and the growth inhibition ([3]; at 3.7 µM) was -1%. It also gave a growth inhibition ([3]; at 11.0 µM) of 8%, a growth inhibition ([3]; at 33.0 µM) of 25% and a growth inhibition ([3]; at 100.0 µM) of 35%. The growth inhibition ([4]; at 1.2 µM) was -7%, the growth inhibition ([4]; at 3.7 µM) was -6% and the growth inhibition ([4]; at 11.0 µM) was -5%. For the same compound, the growth inhibition ([4]; at 33.0 µM) was 9%, the growth inhibition ([4]; at 100.0 µM) was 31% and the growth inhibition ([5]; at 1.2 µM) was -2%. It also gave a growth inhibition ([5]; at 3.7 µM) of 5%, a growth inhibition [5, 16] of -17% and a growth inhibition ([5]; at 11.0 µM) of 7%. The growth inhibition ([5]; at 33.0 µM) was 26%, the growth inhibition [5, 17] was 3% and the growth inhibition ([5]; at 50.0 µM) was 83.9% (active). The growth inhibition ([5]; at 100.0 µM) was 22%, the growth inhibition ([6]; at 1.2 µM) was -5% and the growth inhibition ([6]; at 3.7 µM) was -8%. It also gave a growth inhibition [6, 16] of -10%, a growth inhibition ([6]; at 11.0 µM) of -27% and a growth inhibition ([6]; at 33.0 µM) of -6%. For the same compound, the growth inhibition [6, 17] was 11%, the growth inhibition ([6]; at 50.0 µM) was 53.2% and the growth inhibition ([6]; at 100.0 µM) was -11%. The growth inhibition ([7]; at 1.2 µM) was -1%, the growth inhibition ([7]; at 3.7 µM) was -10% and the growth inhibition ([7]; at 11.0 µM) was 4%. The growth inhibition ([7]; at 33.0 µM) was 13%, the growth inhibition ([7]; at 100.0 µM) was 2% and the growth inhibition [8, 16] was -14%. It also gave a growth inhibition [8, 17] of 19%, a growth inhibition ([8]; at 50.0 µM) of 67.8% and a growth inhibition ([9]; at 1.2 µM) of -1%. It also gave a growth inhibition ([9]; at 3.7 µM) of -2%, a growth inhibition ([9]; at 11.0 µM) of -4% and a growth inhibition ([9]; at 33.0 µM) of -6%. For the same compound, the growth inhibition ([9]; at 100.0 µM) was -11%, the growth inhibition ([10]; at 1.2 µM) was 3% and the growth inhibition ([10]; at 3.7 µM) was -4%. For the same compound, the growth inhibition [10, 16] was -17%, the growth inhibition ([10]; at 11.0 µM) was 28% and the growth inhibition ([10]; at 33.0 µM) was 36%. The growth inhibition [10, 17] was 34%, the growth inhibition ([10]; at 50.0 µM) was 73.8% (active) and the growth inhibition ([10]; at 100.0 µM) was 37%. For the same compound, the growth inhibition ([11]; at 1.2 µM) was -2%, the growth inhibition ([11]; at 3.7 µM) was -1% and the growth inhibition ([11]; at 11.0 µM) was 0%. It also gave a growth inhibition ([11]; at 33.0 µM) of 11%, a growth inhibition ([11]; at 100.0 µM) of 45% and a growth inhibition ([12]; at 1.2 µM) of -12%. For the same compound, the growth inhibition ([12]; at 3.7 µM) was -6%, the growth inhibition ([12]; at 11.0 µM) was -19% and the growth inhibition ([12]; at 33.0 µM) was -19%. It also gave a growth inhibition ([12]; at 100.0 µM) of 1%, a growth inhibition ([13]; at 1.2 µM) of 0% and a growth inhibition ([13]; at 3.7 µM) of -1%. The growth inhibition ([13]; at 11.0 µM) was 2%, the growth inhibition ([13]; at 33.0 µM) was 14% and the growth inhibition ([13]; at 100.0 µM) was 44%. The growth inhibition [14, 16] was -31%, the growth inhibition [14, 17] was 56% and the growth inhibition ([14]; at 50.0 µM) was 86.6% (active). It also gave a growth inhibition ([15]; at 1.2 µM) of -1%, a growth inhibition ([15]; at 3.7 µM) of -5% and a growth inhibition ([15]; at 11.0 µM) of -1%. For the same compound, the growth inhibition ([15]; at 33.0 µM) was 13% and the growth inhibition ([15]; at 100.0 µM) was 28%.
